# Screening data from PubChem.
# Vaccinia Venus – vaccinia inhibition (Venus reporter); Vaccinia virus Venus reporter expression, fluorescence; Potency, µM (highest dose often 36.5 µM), without a hit: at the highest dose activity change, negative = inhibition, most hits filed as inhibitors; actives 0.46% (n = 330,000); AID 720580; calls by dose curve; tested in A549 cells; note: % is set by controls: 0 for no effect and ±100 for the full control effect; nearly all actives have a fitted effect of over 30% in size
# AmpC inh no detg – blocks E. coli AmpC beta-lactamase in detergent-free assay; AmpC nitrocefin hydrolysis, absorbance 480 nm, 0.0001% Triton; Potency, µM (titrated, usually from 57.1 µM), for the others: at the highest dose activity change, negative = inhibition, hits mostly inhibitors; actives 0.52% (n = 330,000);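 note: plate controls were no compound for no effect and no enzyme for full effect; nearly all actives have a fitted effect of over 20% in size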
# Target sequence (P00811 whole entry, looked up): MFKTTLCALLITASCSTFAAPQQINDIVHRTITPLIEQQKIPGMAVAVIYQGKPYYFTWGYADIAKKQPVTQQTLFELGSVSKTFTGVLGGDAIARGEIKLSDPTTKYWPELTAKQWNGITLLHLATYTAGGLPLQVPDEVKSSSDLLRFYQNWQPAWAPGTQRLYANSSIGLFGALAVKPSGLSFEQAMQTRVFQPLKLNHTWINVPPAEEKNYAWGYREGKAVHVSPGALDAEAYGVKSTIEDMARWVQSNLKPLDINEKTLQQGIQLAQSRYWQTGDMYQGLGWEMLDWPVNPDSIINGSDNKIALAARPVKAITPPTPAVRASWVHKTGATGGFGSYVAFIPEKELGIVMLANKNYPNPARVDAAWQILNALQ
#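 20 mM phosphate pH 7.0 + 0.01% (detergent screen) or 0.0001% Triton X-100; 5.3 nM AmpC reagent; cpd preinc 15 min RT; nitrocefin (800 uM stock) to start; A480 q20 s × 4 min; Activity was normalised to no-enzyme and no-compound control wells.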
# Vaccinia mCherry – vaccinia inhibition (mCherry reporter); Vaccinia virus mCherry reporter infection, fluorescence; Potency, µM (series often up to 36.5 µM), for inactives: at the top dose activity change, negative = inhibition, hits mostly inhibitors; actives 0.63% (n = 310,000); AID 720579; calls by dose curve; tested in A549 cells; note: % is set by controls: 0 for no effect and ±100 for the full control effect; nearly all actives have a fitted effect of over 35% in size
# SARS PLpro yeast – inhibitors of SARS-CoV papain-like protease in yeast | S. cerevisiae expressing SARS-CoV PLpro, growth rescue | Potency, µM (titrated, usually from 32.9 µM), for the others: at the highest dose activity, positive = growth rescue, actives largely listed as activators | actives 0.19% (n = 330,000); calls by dose curve; note: 0% is about no effect; nearly all actives have a fitted effect of over 55% in size
# AmpC inh detg – AmpC beta-lactamase inhibition with detergent present; P00811; AmpC hydrolysis of nitrocefin, absorbance 480 nm, 0.01% Triton; Potency, µM (top dose mostly 114 µM), inactives show at the highest dose activity change, negative = inhibition, actives largely listed as inhibitors; actives 0.041% (n = 370,000); AID 485294;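 note: 0% = no-compound wells and -100% = no-enzyme wells; nearly all actives have a fitted effect of over 25% in size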
#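 AmpC (5.3 nM in the dispensed reagent) in 20 mM phosphate pH 7.0 with 0.01% (detergent screen) or 0.0001% Triton X-100 was preincubated with compounds for 15 min at room temperature. Nitrocefin was then added from an 800 uM solution, and hydrolysis was followed at 480 nm.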
# AMA1 RON2 block – disrupts binding of P. falciparum AMA1 to RON2 | AlphaScreen AMA1-biotinylated RON2 peptide binding | Potency, µM (top dose mostly 58.2 µM), for inactives: at the highest dose activity change, negative = inhibition, usual class: inhibitors | actives 0.2% (n = 360,000);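 note: 0% = vehicle wells and -100% = peptide control; nearly all actives have a fitted effect of over 45% in size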
#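 AMA1 (3D7) with his tag at 25 nM final met compounds first, then biotinylated RON2 peptide at 25 nM; detection used donor plus acceptor beads, 10 µg/mL apiece, read by AlphaScreen after 30 min at room temperature.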
# * marks the source's active call; other numbers are inactive results; i = inactive; ? = inconclusive; . = no result shown; ! = a repeat was not active; [ ] = another dose, or the depositor's remark. This is a sample that favours compounds with a hit; in the whole collection about 1.4% have one here. Unless noted, calls come from the whole dose curve; as a rule, active = well fitted curve in the direction sought with a large enough effect; inconclusive = small, poorly fitted or top-dose-only effect, or another doubt; inactive = no such curve, though single readings can be large; an effect the other way counts as inactive or inconclusive. Potency is the fitted concentration of half-maximal effect.
SMILES,Vaccinia Venus,AmpC inh no detg,Vaccinia mCherry,SARS PLpro yeast,AmpC inh detg,AMA1 RON2 block
CCc1ccc2[nH]c(=O)c(CN(Cc3ccccc3OC)Cc3nnnn3Cc3ccco3)cc2c1,28µM*,0%,.,0%,?,-10%
Nc1ncnc2c1ncn2C1OC(CO)C(O)C1N (stereo not drawn),-3%,-7%,0%,0%,?,5%
CCN(CC(=O)Nc1c(F)cccc1F)C(=O)c1cccc(S(=O)(=O)N2CCc3ccccc3C2)c1,-27%,1%,-2%,6%,-16%,8%
O=C(O)C1=CC(=C(c2ccc(O)c(C(=O)O)c2)c2ccc(O)c(C(=O)O)c2)C=CC1=O,-20%,8.9µM*,-28%,.,8.9µM*,.
CCCCCCOc1ccc(/C(C)=N/NC2=NCCN2)cc1[N+](=O)[O-],.,-10%,.,-4%,3%,-4%
Cc1nn(-c2ccccc2)c(N)c1N=Nc1ccc2ccccc2c1,-19%,23%,-29%,-77%,-6%,22µM*
CCc1ccccc1N(C)C,-4%,.,-8%,.,.,.
Cc1ccc(C(=O)OCC(=O)c2c[nH]c3ccccc23)cc1,-22%,-42%,-24%,-12%,-13%,-11%
NC(=S)N=Nc1c(O)n(CC(=O)Nc2ccccc2)c2ccccc12,.,-22%,.,-1%,?,63%
Cc1ccc(S(=O)(=O)c2cnc(-c3ccccc3)[nH]c2=O)cc1,-11%,.,i,.,.,.
C[C@H](CCC(=O)NCC(=O)O)C1CC[C@H]2[C@H]3C(C[C@H](O)[C@]12C)[C@@]1(C)CC[C@@H](O)C[C@H]1C[C@H]3O (stereo partly drawn),-18%,.,-1%,.,.,.
CN(C)c1ccc(NC2=C(Cl)C(=O)c3ccccc3C2=O)cc1,11µM*,-14%,?,0%,?,7.9µM*
Cc1ccccc1NC(=O)CSc1n[nH]c(-c2ccccn2)n1,-22%,-10%,6.3µM*,3%,0%,8.9µM*
Cc1cc(C)c(C#N)c(SCCS(=O)(=O)c2ccc(C(C)(C)C)cc2)n1,4.5µM*,-44%,3.5µM*,-1%,-7%,-23%
C[n+]1c2n(c3ccccc31)N=C(c1cc(C(C)(C)C)c(O)c(C(C)(C)C)c1)CS2,10µM*,119%,?,-1%,4%,-16%
COc1ccc(CN2CCCC(n3cc(C(=O)NC4CCCC4)nn3)C2)c(O)c1 (stereo not drawn),-18%,.,i,.,.,.
CCCN1CNc2c(c(=O)[nH]c(=S)n2Cc2ccc(OC)c(OC)c2)C1,-10%,.,-10%,.,.,.
O=C(O)CCNc1cc(N2CCN(C(=O)c3ccco3)CC2)c2noc3c2c1C(=O)c1ccccc1-3,14%,166%,26%,-6%,-1%,32µM*
CCC(=O)NC(c1ccco1)c1cc(Cl)c2cccnc2c1OC (stereo not drawn),.,-11%,.,-7%,1%,.
COc1ccc(-c2csc(-c3ccc(O)cc3)n2)cc1,?,-33%,3.5µM*,5%,6%,-2%
COc1cc(Cl)c(CN2CCOc3ccc(CN4CCCCC4CO)cc3C2)cc1OC (stereo not drawn),-6%,.,-12%,.,.,.
O=[N+]([O-])c1ccc(N2CCOCC2)cc1O,-25%,-3%,-19%,1%,11%,5%
CCCCn1c(N)c(N(CCOC)C(=O)c2cc(S(=O)(=O)N3CCCCC3)ccc2C)c(=O)[nH]c1=O,2%,-23%,i,.,?,5%
Clc1ccc(/C=N/Nc2nc(Cl)nc3ccccc23)cc1,.,18µM*,.,-9%,9%,55%
CN1CCc2c(c3ccccc3n2Cc2ccccc2)C1,13µM*!,18%,28µM*!,-7%,-2%,-14%
SMILES,Vaccinia Venus,AmpC inh no detg,Vaccinia mCherry,SARS PLpro yeast,AmpC inh detg,AMA1 RON2 block
Cc1cc(O)c(C(=O)/C=C/c2ccccc2)c(=O)o1,30%,-56%,1%,1%,2%,79%
Clc1cccc(N2CCN(c3nc4ccccc4c4nc(-c5ccccc5)nn34)CC2)c1,4%,.,-11%,.,16%,.
CC[n+]1ccc(/C=C/c2ccc(N(C)C)cc2)c2ccccc21,i,22%,i,-5%,-8%,28µM*
CC1CCCCN1c1nnc(NC(=O)c2cc(-c3ccc(Br)cc3)on2)s1 (stereo not drawn),-13%,40µM*,-1%,2%,?,109%
COn1c2c(c3c4no[n+]([O-])c4ccc31)CCCC2,-12%,-13%,-2%,-9%,-1%,1%
O=C(O)Cn1c(C(F)(F)F)nc2ccccc21,-10%,.,i,.,3%,-1%
Cc1cnc(-n2ncc(C(=O)NC(C)(C)CO)c2-c2cccs2)nc1-c1ccc(F)cc1,0%,.,-6%,.,.,.
COc1ccc(-n2nc(C#N)c(Cl)cc2=O)cc1,10µM*,-13%,11µM*,-14%,-9%,-27%
COc1cc(C(=O)NC(c2ccc(Cl)cc2)c2cc(Cl)c3cccnc3c2O)cc(OC)c1OC (stereo not drawn),?,.,16µM*,.,5%,.
C=CCn1c(O)c(C(C)=NCc2cc(OC)cc(OC)c2)c(=O)[nH]c1=O,5µM*,26%,8.9µM*,-7%,6%,-5%
COc1cc2c(cc1NCc1ccc3c(c1)OCO3)oc1ccccc12,-24%,-24%,-24%,1%,-13%,32µM*
CCc1c(C)nc2[nH]nc(-c3ccccc3)n2c1=O,-26%,-25%,.,-2%,-17%,9%
CS(=O)(=O)c1ccccc1NC(=O)COc1ccccc1C(=O)Nc1ccccc1,-17%,.,i,.,.,.
C[C@@H]1CN([C@H](C)CO)C(=O)c2cc(Br)cnc2O[C@H]1CN(C)C(=O)Cc1ccncc1,1.3µM*,.,?,.,.,10%
COc1cc(NC(=O)CSc2ccc(-c3ccccn3)nn2)cc(OC)c1,?,-21%,11µM*,-5%,4%,?
Cc1cccc(NC2=C(NC(=O)c3ccccc3)C(=O)c3ccccc3C2=O)c1,-17%,-29%,-24%,-41%,-12%,?
Clc1ccc(/C=C/c2nc3ccccc3[nH]2)c(Cl)c1,.,11µM*,.,-46%,-4%,-5%
CCOc1ccc(NC(=S)N(CCc2c(C)[nH]c3ccc(C)cc23)Cc2ccco2)cc1,-14%,?,i,-5%,?,22%
COc1c(N2CCN(C(=S)NCc3ccccc3)C(C)C2)c(F)cc2c(=O)c(C(=O)O)cn(C3CC3)c12 (stereo not drawn),13µM*,32%,.,0%,1%,-11%
CCN(CC)S(=O)(=O)c1ccc(NC(=O)c2c(C)oc3ncnc(N4CCOCC4)c23)cc1,-17%,.,i,.,0%,.
O=C(N/N=C/c1c(O)ccc2ccccc12)c1cccc(C(F)(F)F)c1,?,-43%,3.5µM*,4µM*,-9%,28%
